Tests used:
Type in all cases: functional
Plasmodium falciparum [1] = assay: GSK_TCMDC: Inhibition of Plasmodium falciparum 3D7 in whole red blood cells, using parasite LDH activity as an index of growth. Test compounds present at 2uM
Plasmodium falciparum [2] = assay: GSK_TCMDC: Inhibition of Plasmodium falciparum Dd2 in whole red blood cells, using parasite LDH activity as an index of growth. Test compounds present at 2uM
HepG2 = assay: GSK_TCMDC: Percent inhibition of human HepG2 cell line. Test compounds present at 10uM.

Structure (SMILES) | Inhibition (Plasmodium falciparum [1]) | Inhibition (Plasmodium falciparum [2]) | Inhibition (HepG2)
CCOC(=O)c1ccc(NC(=O)N(Cc2ccc(-c3cccc(CN4CCNCC4)c3)cc2)C2CCN(Cc3ccccc3)CC2)cc1.O=C(O)C(F)(F)F | 100% | 55% | 19%
CC(=O)Nc1cccc(C(=O)Nc2ccc(-c3ccc(-c4nc5cccc(C)c5[nH]4)s3)cc2)c1 | 93% | 20% | 94%
Clc1ccc(C=NN=c2cc[nH]c3ccccc23)cc1 | 100% | 97% | 5%
CC1(C)NC(N)=NC(=N)N1OCc1nc(N)nc(Nc2ccccc2)n1 | 98% | 0% | 3%
COC(=O)c1cccc(CNCc2cccc(-c3cccc(-c4nc5ccccc5[nH]4)c3)c2)c1.O=C(O)C(F)(F)F | 95% | 58% | 3%
Cc1cc(NC(=O)Nc2ccc3nc(C)oc3c2)c2cc(Cl)ccc2n1 | 100% | 57% | 0%
CC(=O)c1ccc2cc(C(=O)NC3CCC(CCN4CCc5ccc(-c6noc(C)n6)cc5CC4)CC3)[nH]c2c1.Cl (stereo not given) | 81% | 45% | 28%
O=C(Nc1ccc(C(F)(F)F)cc1)c1ccc(S(=O)(=O)NC2CCN(CC3CCCCC3)CC2)cc1.O=C(O)C(F)(F)F | 100% | 20% | 30%
O=C(CSc1nc(-c2ccccc2Cl)ns1)Nc1cccc(F)c1 | 93% | 81% | 0%
CC(=NNC(=N)N)c1ccc2ccc3ccccc3c2c1.Cl | 97% | 23% | 14%
OC(CNc1cccc(Cl)c1)Cn1c2ccc(Cl)cc2c2cc(Cl)ccc21 (stereo not given) | 95% | 33% | 8%
CC(C)(C)COC(=O)c1ccc(NC(=O)N[C@@H](Cc2ccc(O)cc2)C(=O)NC2CCN(Cc3ccc(O)cc3)C2)cc1.O=C(O)C(F)(F)F (stereo not given in full) | 94% | 21% | 3%
COc1cc2nc(NCc3cccc(CNC(=O)c4ccc(-c5ccc(C(C)=O)cc5)cc4)c3)nc(N)c2cc1OC.O=C(O)C(F)(F)F | 100% | 72% | 32%
CN1CCN(CCCN(Cc2cccc(-c3ccc(CNCCc4ccccc4)cc3)c2)C(=O)c2cccs2)CC1.O=C(O)C(F)(F)F | 100% | 97% | 86%
O=C(Nc1cccc(CN2CCCN(Cc3ccc4c(c3)OCO4)CC2)c1)c1cc2ccccc2s1.O=C(O)C(F)(F)F | 95% | 11% | 32%
Cc1ccc(C)c2sc(N(CCCn3ccnc3)C(=O)C=Cc3cccs3)nc12.Cl | 100% | 93% | 20%
CCOc1cc(Cc2cnc(N)nc2N)cc(OCC)c1-n1cccc1 [EPIROPRIM] | 98% | 0% | 0%
O=C(N1CCN(c2ccc(C(F)(F)F)cc2[N+](=O)[O-])CC1)C(Cl)(Cl)Cl | 100% | 99% | 29%
CC(Cc1ccc(C(=O)OC(c2ccccc2)c2ccccc2)cc1)NCC(O)c1ccccc1.Cl (stereo not given) | 100% | 98% | 83%
O=C(NCc1ccccn1)C(c1cc2ccccc2o1)N1CCN(C(c2ccccc2)c2ccccc2)CC1 (stereo not given) | 95% | 68% | 17%

Structure (SMILES) | Inhibition (Plasmodium falciparum [1]) | Inhibition (Plasmodium falciparum [2]) | Inhibition (HepG2)
Cc1cc(N)c2cc(NC(=O)/C=C/c3ccc([N+](=O)[O-])cc3)ccc2n1 | 100% | 80% | 76%
O=C(O)C(F)(F)F.c1cc(-c2ccc(CN3CCCCC3)cc2)cc(-c2nc3ccccc3[nH]2)c1 | 100% | 79% | 39%
COc1ccc2c(=NN=Cc3cccc(F)c3)cc(C)[nH]c2c1 | 100% | 100% | 17%
O=C(Nc1cccc(-c2ccc(-c3nc4cc(F)ccc4[nH]3)cc2)c1)c1ccoc1 | 85% | 6% | 39%
N=C(N)NC(=O)Nc1cc(Cl)c(Cl)c(Cl)c1 | 100% | 100% | 0%
Cn1ccnc1-c1nc2ccccn2c1NCC(=O)Nc1ccccc1N1CCCCC1 | 85% | 57% | 16%
CCCCC(=O)Nc1nonc1-c1ccc(OCC)c(OCC)c1 | 100% | 95% | 9%
CC(C)(C)c1ccc(CN(C[C@@H](O)CNS(=O)(=O)c2cc(Cl)cc(Cl)c2)C(C)(C)C)cc1.Cl | 98% | 94% | 74%
COc1ccc(CC(=O)Nc2ccc(-c3cccc(-c4nc5cccc(C)c5[nH]4)c3)cc2)cc1O | 96% | 30% | 6%
COc1cc2c(cc1C(F)(F)F)N(C(=O)Nc1cccc(-c3ccc(CN(C)C)cc3)c1)CC2 | 100% | 93% | 95%
Cl.ON=C1c2cc(OCCN3CCCCC3)c(Cl)cc2-c2cc(Cl)c(OCCN3CCCCC3)cc21 | 97% | 98% | 99%
O=C(NC1CCN(c2ccnc3cc(Cl)ccc23)C1)c1cccc(F)c1.O=C(O)C(F)(F)F (stereo not given) | 95% | 98% | 30%
COc1cccc(Nc2nc(C)cc(Nc3cccc(C#N)c3)n2)c1 | 100% | 92% | 0%
Cc1sc2ncnc(Sc3nnc(N)s3)c2c1C | 100% | 100% | 9%
CCCCOc1cc(C)nc2ccc(NC(=O)COCC(=O)Nc3ccc4nc(C)cc(OCCCC)c4c3)cc12 | 90% | 28% | 0%
Fc1ccc2[nH]c(-c3ccccc3)nc2c1CN1CCC(N2CCCC2)CC1.O=CO | 100% | 30% | 2%
CCc1c[nH]c2c(N(c3ccccc3)S(C)(=O)=O)cc(C(=O)N[C@@H](Cc3ccccc3)[C@H](O)CNC(C)(C)CCCC(C)C)cc12.O=CO | 98% | 96% | 99%
CCOc1cc(Br)c(C(C)NC(=O)c2cccc(OC)c2)cc1OCC (stereo not given) | 90% | 37% | 0%
CCc1ccc(N2C(N)=NC(N)=NC2(C)C)cc1.Cl | 94% | 0% | 51%
COC(=O)c1ccc(OCC(C)NCC(O)c2cccc(C(F)(F)F)c2)cc1.O=C(O)/C=C/C(=O)O (stereo not given) | 94% | 81% | 6%

Structure (SMILES) | Inhibition (Plasmodium falciparum [1]) | Inhibition (Plasmodium falciparum [2]) | Inhibition (HepG2)
Nc1ccc(-c2nc3cc(Cc4ccc5[nH]c(-c6ccc(N)cc6)nc5c4)ccc3[nH]2)cc1 | 100% | 96% | 47%
COc1cccc(C(=O)NC(C=Cc2ccccc2)c2cc(Cl)c3cccnc3c2O)c1 (stereo not given) | 95% | 58% | 27%
COc1ccc(CNCc2ccc(-c3ccc(-c4nc5cc(C(F)(F)F)ccc5[nH]4)cc3)cc2)cc1.O=C(O)C(F)(F)F | 100% | 99% | 75%
Nc1ncc(-c2cc3ccccc3o2)c(N)n1 | 81% | 2% | 0%
COc1ccc(OCCON)cc1.Cl | 98% | 0% | 0%
COc1ccc(NC(=O)[C@H](Cc2ccccc2)Nc2nc(NCCN3CCCC3)ncc2C)cc1.O=C(O)C(F)(F)F | 89% | 9% | 26%
CC1CCN(C(=O)C(Cc2c[nH]c3ccccc23)NS(=O)(=O)c2ccc(Cl)cc2)CC1 (stereo not given) | 100% | 99% | 0%
COc1ccc(C(=O)Nc2ccc(Cl)cc2C(=O)Nc2ccncc2)cc1 | 91% | 29% | 7%
CC(C)CCNc1nc(NCCCc2ccccc2)c2cc(O)ccc2n1 | 100% | 95% | 14%
O=C(O)C(F)(F)F.OCC1CCN(Cc2ccc(-c3cccc(-c4nc5cc(F)ccc5[nH]4)c3)cc2)CC1 | 100% | 25% | 14%
CC(CN1CCN(C)CC1)C(=O)Nc1ccc(-c2csc(-c3nc4ccccc4[nH]3)c2)cc1 (stereo not given) | 93% | 26% | 15%
CC(C)CCNc1nc(NCc2ccccc2)c2cc(O)ccc2n1 | 100% | 92% | 25%
COc1ccc(NC(=O)Nc2cccc(-c3ccc(-c4nc5cc(C(F)(F)F)ccc5[nH]4)cc3)c2)cc1 | 100% | 29% | 46%
Cc1c(S(=O)(=O)Nc2ccc3nccc(N4CCN[C@H](C)C4)c3c2)sc2ccc(Cl)cc12.Cl | 96% | 0% | 16%
Cc1cc(=O)[nH]c2cc(Nc3ccnc(Nc4cccc(C(N)=O)c4)n3)ccc12.Cl | 99% | 98% | 27%
O=C(O)C(F)(F)F.OCCN1CCN(Cc2ccc(-c3ccc(-c4nc5ccccc5[nH]4)cc3)cc2)CC1 | 100% | 58% | 6%
COc1cc2nc(N3CCN(C(=O)c4ccc(N(C(=O)OC(C)(C)C)C(=O)OC(C)(C)C)cc4)CC3)nc(N)c2cc1OC | 96% | 19% | 12%
CCN(CC)C(C)(C)CN(Cc1ccc(-c2ccc(C(F)(F)F)cc2)cc1)C(=O)Cn1c(CCc2cccc(F)c2F)nc(=O)c2ccccc21.O=C(O)C(O)C(O)C(=O)O | 91% | 79% | 53%
Cc1nn(C2CCS(=O)(=O)C2)c(C)c1C1Nc2ccccc2C(=O)N1Cc1ccc2c(c1)OCO2 (stereo not given) | 98% | 93% | 7%
CCCC(=O)Nc1ccc(OCCCN(Cc2ccccc2C(F)(F)F)c2ccc(C#N)c(C(F)(F)F)c2)cc1 | 89% | 79% | 0%

Source: ChEMBL document CHEMBL1157539, “Thousands of chemical starting points for antimalarial lead identification” (Nature, 2010)
